Drawing on PubChem BioAssay (Tox21), this text covers outcome, Potency and PLD induction for nine compounds.

The nature of experiment [1]: qHTS RealTime-Glo MT Cell Viability Assay in HEK293 cells - 0 hour (AID 1224880). Also: top concentration of the series differs between compounds; nearly all actives have a fitted effect of over 45% in size. A digest of the protocol: (§1)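 HEK293 cells mixed with RealTime-Glo reagents (NanoLuc plus cell-permeant prosubstrate) at 600 cells/well, preincubated 5 h at 37 C/5% CO2, then given 23 nL compound in DMSO. Nonlytic luminescence from viable cells was read at 0, 8, 16, 24, 32 and 40 h.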
Background: Quantitative high-throughput screening tests each substance at several concentrations.

The nature of experiment [2]: A CellTox Green Cytotoxicity Assay to monitor cytotoxicity in HEK293 cells - 32 hour (AID 1224881). Also: nearly all actives have a fitted effect of over 40% in size. The essentials:
(§2)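 HEK293 cells premixed with CellTox Green dye were seeded at 600 cells/well and left 5 h at 37 C/5% CO2 before pin transfer of 23 nL compound in DMSO. Fluorescence from dye bound to dead-cell DNA was read during 40 h treatment.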

A short description of experiment [3]: A CellTox Green Cytotoxicity Assay to monitor cytotoxicity in HepG2 cells - 32 hour (AID 1224883). Also: nearly all actives have a fitted effect of over 50% in size. The essentials: (§3)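 HepG2 cells were seeded together with the CellTox Green dye at 600 cells/well, left 5 h at 37 C/5% CO2, then given compounds in DMSO. Fluorescence from dye bound to dead-cell DNA was read repeatedly over 40 h of treatment at 37 C.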
A short description of experiment [4]: qHTS RealTime-Glo MT Cell Viability Assay in HepG2 cells - 16 hour (AID 1224885). Also: nearly all actives have a fitted effect of over 50% in size. A digest of the protocol: (§4)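 Cells + NanoLuc/prosubstrate dispensed (600 cells/well) → 5 h at 37 C/5% CO2 → compounds in DMSO transferred → 40 h incubation at 37 C, luminescence read at 0, 8, 16, 24, 32, 40 h.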
A short description of experiment [5]: qHTS RealTime-Glo MT Cell Viability Assay in HEK293 cells - 8 hour (AID 1224887). Also: top concentration of the series differs between compounds; nearly all actives have a fitted effect of over 50% in size. The essentials:
as §1

Experiment [6] is described as follows: A CellTox Green Cytotoxicity Assay to monitor cytotoxicity in HEK293 cells - 16 hour (AID 1224888). Also: nearly all actives have a fitted effect of over 35% in size. The essentials:
as §2

The nature of experiment [7]: qHTS RealTime-Glo MT Cell Viability Assay in HepG2 cells - 0 hour (AID 1224889). Also: nearly all actives have a fitted effect of over 50% in size. A digest of the protocol: as §4
A short description of experiment [8]: A CellTox Green Cytotoxicity Assay to monitor cytotoxicity in HepG2 cells - 8 hour (AID 1224890). Also: nearly all actives have a fitted effect of over 45% in size. The essentials: as §3
Experiment [9] is described as follows: qHTS assay to identify small molecule antagonists of the estrogen receptor alpha (ER-alpha) signaling pathway using the BG1 cell line in the presence of 0.1 nM 17-beta-estradiol - cell viability counter screen (AID 1259241). Also: nearly all actives have a fitted effect of over 40% in size. A digest of the protocol:
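Live-cell protease activity (CellTiter-Fluor fluorescence, 30 min) was read in the same wells after VM7Luc4E2 cells had been exposed to compounds with 0.1 nM 17beta-estradiol for 22 hr at 37C.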

A short description of experiment [10]: qHTS assay to identify small molecule antagonists of the androgen receptor (AR) signaling pathway using the MDA cell line in the presence of 0.5 nM R1881 - cell viability counter screen (AID 1259242). Also: nearly all actives have a fitted effect of over 45% in size. The essentials: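 MDA-kb2 cells (human breast carcinoma, stably carrying MMTV-luciferase reporter) were exposed to compounds with 0.5 nM R1881 (final) for 16 hr at 37C, 0% CO2; viability then read as live-cell protease fluorescence (CellTiter-Fluor, 30 min) in the same wells.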

Experiment [11] has as its target Androgen receptor (Homo sapiens) (UniProt P10275). Put plainly: qHTS assay to identify small molecule antagonists of the androgen receptor (AR) signaling pathway using the MDA cell line in the presence of 0.5 nM R1881 (AID 1259243). Also: nearly all actives have a fitted effect of over 50% in size. The essentials:
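MDA-kb2 human breast carcinoma cells carrying an MMTV-luciferase reporter (AR- and GR-responsive) were plated, rested 5 hr at 37C, dosed with compounds, then stimulated with 0.5 nM R1881 (final) for 16 hr; luminescence was read after ONE-Glo.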

Experiment [12] in a line: qHTS assay to identify small molecule HDAC inhibitors (AID 1259364). Also: nearly all actives have a fitted effect of over 45% in size. Also: potency is read from the fitted curve at half-maximal effect. A digest of the protocol:
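Wild-type HCT-116 cells were plated overnight, exposed to compounds for 2 h at 37 °C, then given HDAC-Glo class I/II luminogenic reagent for 30 min at room temperature before luminescence was read.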

A short description of experiment [13]: qHTS assay to identify small molecule HDAC inhibitors - cell viability counter screen (AID 1259365). The essentials:
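HCT-116 (wild type), 1,500 cells/well, overnight 37C/5% CO2; compound in DMSO 2hr; CellTiter-Glo 30min RT; luminescence read.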

Experiment [14] is described as follows: qHTS assay to identify small molecule agonists of the sonic hedgehog signaling (Shh) pathway - cell viability counter screen (AID 1259366). Also: nearly all actives have a fitted effect of over 50% in size. A digest of the protocol:
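CellTiter-Fluor fluorescence read-out, 1 hr at 37C, added after 23hr compound exposure. Cells: 3T3 Gli1-Luc, an NIH/3T3 clone with stably integrated Gli1-Luc reporter, plated 4hr before compound.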

Experiment [15] in a line: qHTS assay to identify small molecule antagonists of the sonic hedgehog signaling (Shh) pathway - cell viability counter screen (AID 1259367). Also: nearly all actives have a fitted effect of over 55% in size. A digest of the protocol: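 NIH/3T3-derived Gli1-Luc reporter cells, 2,000/well, plated 4 hr before compound addition, then stimulated with conditioned medium for 24 hr at 37C. Viability measured in the same wells by CellTiter-Fluor fluorescence, reagent added at 23 hr for 1 hr.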

The nature of experiment [16]: A CellTox Green Cytotoxicity Assay to monitor cytotoxicity in HEK293 cells - 8 hour (AID 1224884). Also: nearly all actives have a fitted effect of over 35% in size. A digest of the protocol:
as §2

Experiment [17] is described as follows: qHTS RealTime-Glo MT Cell Viability Assay in HEK293 cells - 24 hour (AID 1224886). A digest of the protocol: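 Tox21 10K qHTS, HEK293, 600 cells/well, RealTime-Glo reagent co-dispensed with cells; 5 h preincubation, compound by pintool, 37 C, luminescence at 0–40 h.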
Experiment [18] can be described thus: qHTS assay to identify small molecule phospholipidosis (PLD) inducers (AID 1259344; active = well fitted curve in the direction sought with a large enough effect; an effect the other way counts as inactive or inconclusive). The essentials:
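HepG2 cells, 900/well, treated with compound plus LipidTOX Red for 24 h at 37 C; amiodarone positive and DMSO negative controls. Fixed with paraformaldehyde/Hoechst, then high-content imaging scored LipidTOX pit count and integrated intensity per well and per cell.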

A short description of experiment [19]: A CellTox Green Cytotoxicity Assay to monitor cytotoxicity in HepG2 cells - 0 hour (AID 1224882). Also: nearly all actives have a fitted effect of over 35% in size. A digest of the protocol: as §3
Experiment [20] concerns the target Estrogen receptor (Homo sapiens) (UniProt P03372). Put plainly: qHTS assay to identify small molecule antagonists of the estrogen receptor alpha (ER-alpha) signaling pathway using the BG1 cell line in the presence of 0.1 nM 17-beta-estradiol (AID 1259244). Also: nearly all actives have a fitted effect of over 50% in size. A digest of the protocol:
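VM7Luc4E2 cells (endogenous full-length ER-alpha, stable 4xERE-luciferase) were grown 5 days in phenol red-free medium with charcoal-stripped FBS, then exposed 22 h at 37C to compounds plus 0.1 nM (final) 17beta-estradiol; ONE-Glo luminescence read-out.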

“And” between values parts separate entries of the source, which are not always exact repeats. Equal entries are not always repeated. Unmarked numbers belong to inactive results. Results filed as inconclusive are left out. The source made the active and inactive calls. Unless noted, calls follow the shape of the dose curve; as a rule, active = well fitted curve in the direction sought with a large enough effect in the repeat runs; inconclusive = weak or mixed curves; inactive = no such curve, though single readings can be large; an effect the other way counts as inactive or inconclusive.
% is scaled to controls: 0 for no effect and ±100 for the full control effect.

Estrogen receptor (Homo sapiens), sequence (P03372 whole entry, looked up): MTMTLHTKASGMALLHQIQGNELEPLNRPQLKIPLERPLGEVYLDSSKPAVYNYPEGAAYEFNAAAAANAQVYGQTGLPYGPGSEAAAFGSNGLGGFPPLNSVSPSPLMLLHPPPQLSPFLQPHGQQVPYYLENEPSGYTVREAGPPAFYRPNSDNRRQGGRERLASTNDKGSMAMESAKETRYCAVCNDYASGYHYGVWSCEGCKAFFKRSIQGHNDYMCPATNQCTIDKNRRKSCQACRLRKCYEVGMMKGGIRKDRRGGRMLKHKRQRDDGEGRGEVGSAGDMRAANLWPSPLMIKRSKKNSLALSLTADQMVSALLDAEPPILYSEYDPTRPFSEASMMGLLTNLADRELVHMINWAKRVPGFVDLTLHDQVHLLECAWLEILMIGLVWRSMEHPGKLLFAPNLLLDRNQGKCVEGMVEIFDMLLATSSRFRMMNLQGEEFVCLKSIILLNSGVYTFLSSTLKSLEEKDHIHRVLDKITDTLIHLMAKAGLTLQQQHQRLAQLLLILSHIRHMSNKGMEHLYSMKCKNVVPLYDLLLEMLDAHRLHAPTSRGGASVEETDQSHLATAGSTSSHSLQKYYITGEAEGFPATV
Androgen receptor (Homo sapiens), sequence (P10275 whole entry, looked up): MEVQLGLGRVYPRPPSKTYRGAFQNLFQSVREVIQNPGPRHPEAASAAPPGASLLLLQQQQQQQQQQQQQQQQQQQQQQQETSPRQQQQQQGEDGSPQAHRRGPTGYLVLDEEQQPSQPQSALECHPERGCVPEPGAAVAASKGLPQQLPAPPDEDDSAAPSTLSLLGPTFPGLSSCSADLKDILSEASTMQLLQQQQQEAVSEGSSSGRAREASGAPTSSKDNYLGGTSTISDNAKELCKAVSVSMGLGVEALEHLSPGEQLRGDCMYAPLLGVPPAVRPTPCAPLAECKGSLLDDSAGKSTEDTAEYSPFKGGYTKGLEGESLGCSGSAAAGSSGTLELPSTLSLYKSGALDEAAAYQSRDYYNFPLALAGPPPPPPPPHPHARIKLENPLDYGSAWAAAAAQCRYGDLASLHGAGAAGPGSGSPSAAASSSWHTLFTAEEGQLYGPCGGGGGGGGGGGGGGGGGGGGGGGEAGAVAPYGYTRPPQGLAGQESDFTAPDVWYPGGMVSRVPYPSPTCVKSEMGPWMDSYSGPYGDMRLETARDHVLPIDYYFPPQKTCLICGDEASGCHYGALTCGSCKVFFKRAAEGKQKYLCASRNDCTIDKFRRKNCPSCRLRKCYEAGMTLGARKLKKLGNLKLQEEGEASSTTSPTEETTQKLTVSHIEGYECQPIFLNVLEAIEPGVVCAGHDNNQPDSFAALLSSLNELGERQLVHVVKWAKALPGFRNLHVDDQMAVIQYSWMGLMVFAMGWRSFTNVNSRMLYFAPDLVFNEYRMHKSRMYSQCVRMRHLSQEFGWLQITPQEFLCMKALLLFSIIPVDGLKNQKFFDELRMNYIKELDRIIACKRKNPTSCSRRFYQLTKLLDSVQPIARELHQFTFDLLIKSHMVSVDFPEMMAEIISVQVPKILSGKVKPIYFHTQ

Regarding `CCN1CCCC1CNC(=O)c1cc(S(N)(=O)=O)ccc1OC` (stereo not drawn), the compound was called inactive in experiment [1], in experiment [4], in experiment [9], in experiment [10], in experiment [13] and in experiment [15]. For the same compound, the Potency result in [2], in experiment [3], in experiment [5], in experiment [6], in experiment [7] and in experiment [8] was “inactive” each time. Besides, the Potency entry in experiment [11], in [12] and in experiment [14] was “inactive” in each case.

In the case of `CCO[Si](CCCN=C=O)(OCC)OCC`, the result in experiment [1], in experiment [4], in [10] and in experiment [13] was inactive. The Potency entry in [2], in experiment [3], in experiment [16], in experiment [17], in experiment [5] and in experiment [6] was “inactive” each time. Also, the Potency result in [7], in experiment [8], in [12] and in experiment [14] was “inactive” each time.

In the case of `NC(CS)C(=O)O` (stereo not drawn), the compound was called inactive in [1], in experiment [4], in [9], in experiment [10] and in [13]. Besides, the Potency entry in experiment [2], in experiment [3], in experiment [16], in [17], in [5] and in [7] was “inactive” in each case. Besides, the Potency entry in experiment [18], in [12] and in experiment [14] was “inactive” in each case.

As to `CC(=O)N[C@@H](CCC(N)=O)C(=O)O`, the compound was called inactive in [1], in [4], in [9], in [10], in [20] and in experiment [13]. For the same compound, the Potency result in experiment [19], in experiment [3], in experiment [16], in experiment [17], in experiment [5] and in experiment [6] was “inactive” in each case. Besides, the Potency entry in experiment [7], in experiment [8], in [18], in experiment [12] and in [14] was “inactive” each time.

For the compound `C=CCOc1nc(OCC=C)nc(OCC=C)n1`, the compound was called inactive in experiment [1], in experiment [4], in experiment [9], in [10], in experiment [13] and in experiment [15]. The Potency entry in [2], in [3], in [16], in experiment [17], in experiment [5] and in experiment [7] was “inactive” each time. Also, the Potency entry in experiment [8], in [12] and in experiment [14] was “inactive” throughout.

Take `COc1ccc(N=[N+]([O-])c2ccc(OC)cc2)cc1`: the outcome in experiment [1], in experiment [4], in [9], in experiment [10], in experiment [20] and in [13] was inactive. Moreover, the Potency entry in experiment [19], in experiment [3], in experiment [16], in experiment [17], in experiment [5] and in experiment [6] was “inactive” throughout. For the same compound, the Potency entry in experiment [7], in experiment [8] and in [14] was “inactive” throughout. In experiment [12], the Potency is 1.08 µM (active).

Consider `Cc1nccn1CC1CCc2c(c3ccccc3n2C)C1=O` (stereo not drawn), for which the compound was called inactive in [1], in experiment [4], in [9], in [10], in experiment [20] and in experiment [13]. Moreover, the outcome in [15] was inactive. Also, the Potency entry in experiment [19], in [3], in experiment [16], in [17], in experiment [5] and in [6] was “inactive” throughout. The Potency entry in experiment [7], in experiment [8], in experiment [12] and in experiment [14] was “inactive” throughout. Also, the PLD induction in experiment [18] was -0.746% [at 7.66 µM] and -2.67% [at 3.15 µM].

In the case of `Nc1[nH]c(=O)ncc1F`, the compound was called inactive in experiment [1], in experiment [4], in experiment [9], in experiment [10], in [20] and in [13]. Moreover, the Potency entry in [2], in experiment [3], in experiment [16], in experiment [17], in experiment [5] and in experiment [7] was “inactive” in each case. The Potency result in experiment [8], in [18], in [12] and in experiment [14] was “inactive” throughout.

`[O-][N+](=Nc1ccccc1)c1ccccc1`: the result in [1], in experiment [4], in experiment [9], in experiment [10], in experiment [20] and in experiment [13] was inactive. The compound was classed as inactive in experiment [15]. Also, the Potency entry in experiment [19], in experiment [3], in [16], in [17], in experiment [5] and in [6] was “inactive” throughout. Further, the Potency entry in [7], in experiment [8], in experiment [18] and in experiment [14] was “inactive” each time. Besides, in experiment [12], the Potency is 9.69 µM (active).
